Inconclusive results are not listed. Active and inactive are the calls of the source. Calls come from the whole dose curve; as a rule, active = well fitted cell-killing curve with a large enough effect; inconclusive = small, poorly fitted or top-dose-only effect, or effect the other way; inactive = no such curve, though single readings can be large or run the other way.
test system: Es-2; assay: Confirmatory qHTS for gynecologic anti-cancer compounds from libraries of approved drugs and bioactive compounds; details: gynecologic cancer cell panel viability, ATPlite luminescence, 48 h; series mostly up to 57.6 µM; activity change, negative = viability loss: at the top concentration; note: nearly all actives have a fitted effect of over 55% in size
How it was run: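 ATPlite luminescence read-out of cell viability; IC50 from 11-point 1:3 titrations, 57.5 uM to 0.977 nM, 48 h compound exposure at 37 C, 5% CO2. Cells seeded at 1,000/well 16 h before dosing.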
% is set by controls: 0 for no effect and ±100 for the full control effect; potency is the fitted concentration of half-maximal effect.

Structure (SMILES)	activity change, negative = viability loss	Potency
COc1cc(Nc2ncc3c(n2)-c2ccc(Cl)cc2C(c2c(F)cccc2OC)=NC3)ccc1C(=O)O	22.5% (inactive)	
NS(=O)(=O)c1ccc(Nc2nc(OCC3CCCCC3)c3[nH]cnc3n2)cc1	-17.6% (inactive)	
COc1cc2c(c(OC)c1OC)-c1ccc(OC)c(=O)cc1[C@@H](NC(C)=O)CC2		0.0708 µM (active)
C#C[C@]1(O)CC[C@H]2[C@@H]3CCC4=CC(=O)CC[C@@H]4[C@H]3CC[C@@]21CC	4.9% (inactive)	
CC1(C)[C@@H](O)CC[C@]2(C)[C@H]3C(=O)C=C4[C@@H]5C[C@@](C)(C(=O)O)CC[C@]5(C)CC[C@@]4(C)[C@]3(C)CC[C@@H]12	12.5% (inactive)	
C[C@]12CCC(=O)C=C1[C@@H]1C[C@@H]1[C@H]1[C@@H]3[C@@H]4C[C@@H]4[C@@]4(CCC(=O)O4)[C@@]3(C)CC[C@@H]12	-1.03% (inactive)	
COc1cc(N2CCC(N3CCN(C)CC3)CC2)ccc1Nc1ncc(Cl)c(Nc2ccccc2S(=O)(=O)C(C)C)n1		24.3 µM (active)
CC[C@]1(O)C[C@H]2CN(CCc3c([nH]c4ccccc34)[C@@](C(=O)OC)(c3cc4c(cc3OC)N(C=O)[C@H]3[C@@](O)(C(=O)OC)[C@H](OC(C)=O)[C@]5(CC)C=CCN6CC[C@]43[C@@H]65)C2)C1		0.432 µM (active)
CNc1nccc(-c2cccnc2Oc2cc(C(=O)Nc3cccc(C(F)(F)F)c3)ccc2C)n1		6.11 µM (active)
CC(C)[C@@H](CS(=O)(=O)C(C)C)N1C(=O)[C@@](C)(CC(=O)O)C[C@H](c2cccc(Cl)c2)[C@H]1c1ccc(Cl)cc1	20.7% (inactive)	
O=c1[nH]c(=O)n([C@H]2C[C@H](O)[C@@H](CO)O2)cc1Br	5.77% (inactive)	
COc1cc(-c2nn(C3CCC(N4CCN(C(C)=O)CC4)CC3)c3ncnc(N)c23)ccc1NC(=O)c1cc2ccccc2n1C (configuration not stated)		30.6 µM (active)
NS(=O)(=O)OC[C@@H]1C[C@@H](n2ccc3c(N[C@H]4CCc5ccccc54)ncnc32)C[C@@H]1O		1.72 µM (active)
CC[C@@]1(O)C(=O)OCc2c1cc1n(c2=O)Cc2cc3c(CN(C)C)c(O)ccc3nc2-1		0.193 µM (active)
Nc1ccccc1NC(=O)c1ccc(CNC(=O)OCc2cccnc2)cc1		7.69 µM (active)
Cc1ccc(C(=O)Nc2ccc(CN3CCN(C)CC3)c(C(F)(F)F)c2)cc1C#Cc1cnc2[nH]ncc2c1		0.306 µM (active)
CCCCc1oc2ccccc2c1C(=O)c1cc(I)c(OCCN(CC)CC)c(I)c1		70.8 µM (active)
COCCOc1ccc2c(c1)ncn2-c1ccc2cccc(N3CCC(N)CC3)c2n1		6.11 µM (active)
CC(C)Oc1ccc2c(=O)c(-c3ccccc3)coc2c1		9.68 µM (active)

Structure (SMILES)	activity change, negative = viability loss	Potency
Cc1cc(C2CCCCC2)n(O)c(=O)c1		9.94 µM (active)
Cn1cnc2c(F)c(Nc3ccc(Br)cc3Cl)c(C(=O)NOCCO)cc21		6.85 µM (active)
Nc1ncn([C@@H]2O[C@H](CO)[C@@H](O)[C@H]2O)c(=O)n1		12.2 µM (active)
CCN(CC)CCNC(=O)c1c(C)[nH]c(/C=C2\C(=O)Nc3ccc(F)cc32)c1C		25.1 µM (active)
OCCNC1CCCc2c1[nH]c1ccc(-c3ccccc3)cc21 (configuration not stated)		19.3 µM (active)
Cc1cc(C(C)Nc2ccccc2C(=O)O)c2nc(N3CCOCC3)cc(=O)n2c1 (configuration not stated)	-20.9% (inactive)	
O=C(CCCCCCNC(=O)c1cnc(N(c2ccccc2)c2ccccc2)nc1)NO		13.7 µM (active)
COc1cccc2c1C(=O)c1c(O)c3c(c(O)c1C2=O)C[C@@](O)(C(=O)CO)C[C@@H]3O[C@H]1C[C@H](N)[C@H](O)[C@H](C)O1		1.72 µM (active)
CC1=C(/C=C/C(C)=C/C=C/C(C)=C/C(=O)Nc2ccc(O)cc2)C(C)(C)CCC1		27.3 µM (active)
CN(NC(=O)CC(=O)NN(C)C(=S)c1ccccc1)C(=S)c1ccccc1		0.611 µM (active)
CCOC(=O)C1=C(C)NC2=C(C(=O)CC(C)(C)C2)C1c1ccc(-c2ccccc2)cc1 (configuration not stated)	-4.79% (inactive)	
O=C(NOCC1CC1)c1ccc(F)c(F)c1Nc1ccc(I)cc1Cl		1.53 µM (active)
CCC1C(=O)N(C)c2cnc(Nc3ccc(C(=O)NC4CCN(C)CC4)cc3OC)nc2N1C1CCCC1 (configuration not stated)		0.0611 µM (active)
Cc1nc(N)nc(N)c1-c1ccc(Cl)c(Cl)c1		1.37 µM (active)
CN(C)CC/C=C1\c2ccccc2COc2ccccc21	14.1% (inactive)	
CC[C@@]1(O)C(=O)OCc2c1cc1n(c2=O)Cc2cc3cc(O)ccc3nc2-1		0.0544 µM (active)
CN1CCN(c2ccc(OC(F)(F)F)c(Nc3ncc4c(n3)-c3c(c(C(N)=O)nn3CCO)CC4)c2)CC1		0.217 µM (active)
COc1cc2c(Oc3ccc(-c4cnc(Nc5ccc(F)cc5)n(C)c4=O)cc3F)ccnc2cc1OCCCN1CCOCC1	-8.74% (inactive)	
